Data on 5 compounds can be found in PubChem BioAssay.

Test [1] can be described thus: yeast TOR pathway RPL19A-GFP modulators, primary screen, cell-based, S. cerevisiae, multiplex flow cytometry (AID 1862; in the data active = percent of DMSO control GFP below about 86%;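 also: lower values mimic rapamycin by blocking the RPL19A rise seen in DMSO cells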). Conditions: S. cerevisiae RPL19A-GFP strain, flow cytometry fluorescence, 3 h; at 10 µM; stronger effect = lower value.
Test [2] in a line: modulators of MEP2-GFP levels in yeast, primary screen, S. cerevisiae, multiplex flow cytometry (AID 1867;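 active = GFP response, as percent of the DMSO control, above the screen-wide mean plus 3 SD, about 139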;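 also: median GFP channel fluorescence of barcode-gated MEP2-GFP cells measured by flow cytometry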). Conditions: S. cerevisiae MEP2-GFP strain, 3 h, at 10 µM, stronger effect = higher value, 100% means same as DMSO wells. For orientation: A flow cytometer gives signals particle by particle.
A short description of test [3]: modulators of CIT2-GFP expression in yeast, primary screen, S. cerevisiae, GFP fusion, multiplex flow cytometry (AID 1870;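 active = percent response above a set limit, the screen-wide mean plus 3 SD, cut at about 130% in these data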;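 also: barcoded CIT2-GFP strain pooled with four other GFP strains with rapamycin as positive control; median GFP fluorescence per well over plate mean of DMSO wells so 100% = DMSO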). As to conditions: 3 h, at 10 µM, stronger effect = higher value.
Test [4] can be described thus: modulators of LAP4-GFP expression in yeast, primary screen, S. cerevisiae, multiplex flow cytometry (AID 1873;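 active = GFP signal, as percent of the solvent control, above the screen mean plus 3 SD, about 149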). Conditions: 3 h, at 10 µM, stronger effect = higher value.
Test [5] can be described thus: modulators of AGP1-GFP expression in yeast TOR pathway, primary screen, cell-based, multiplex flow cytometry, S. cerevisiae (AID 1887;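 active = GFP signal above the screen-wide mean plus 3 SD, that is over about 124.5% of the solvent control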;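 also: AGP1-GFP fusion strain of S. cerevisiae within a five-strain barcoded multiplex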). As to conditions: 3 h, at 10 µM, stronger effect = higher value.
Test [6] in a line: inhibitors of CD8+ T cell-vesicle binding, pilot screen, LFA-1/ICAM-1 modulator project, MLPCN validation set, flow cytometry (AID 2523;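 active = response below a set limit, under 55% cells CD8-positive and vesicle-bound, and CD8 cells' 90th-percentile brightness under 279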;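 as to vesicle binding response: mean PE anti-B7-1 fluorescence of CD8+ cells relative to row control; 100% = QL9-loaded vesicles with DMSO vehicle in the same plate row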). Conditions: 2C mouse CD8+ T cells, at 7 µM, stronger effect = lower value; double positive events: measured here: CD8+/vesicle+ event percentage.
For test [7], the target named is Integrin beta-1 (Homo sapiens) + Integrin alpha-4 (Homo sapiens) (UniProt P13612+P05556). Briefly: inhibition of HUTS-21 binding to VLA-4, pilot screen, VLA-4 allosteric modulator project, U937 cells, HUTS-21 mAb, flow cytometry, validation set (AID 2674;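 active = inhibition above 50%, about 3 SD of the validation set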;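 also: antibody binding induced by the VLA-4 ligand LDV present at three times its Kd; 0% = LDV ligand with antibody and no compound and 100% = antibody without LDV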). As to conditions: HUTS-21 LIBS mAb binding, at 6.7 µM, stronger effect = higher value, binding induced by LDV ligand.
Test [8] in a line: superoxide lowering in aged yeast cells, pilot screen, validation compound set (AID 2706;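 active = superoxide response below 65% of plate, a cut near 3 SD across the whole screen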;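 also: yeast exposed to compound for one week at 30 degrees C before staining; 100% = mean of all compound wells on the same plate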). As to conditions: S. cerevisiae aging, superoxide DHE fluorescence; at 10 µM; stronger effect = lower value.
Test [9] deals with Beta-adrenergic receptor kinase 1 (Homo sapiens) (UniProt P25098). Briefly: GRK2 binders displacing RNA aptamer, biochemical, validation, human GRK2, bead flow cytometry (AID 488806). Conditions: bead-bound GRK2, FAM-aptamer displacement, at 10 µM, stronger effect = higher value.
The target of test [10] is Beta-2 adrenergic receptor (Homo sapiens) (UniProt P07550). Kind of test: beta2AR agonists driving receptor internalization, pilot screen, cell-based, FAP fluorogen, flow cytometry, validation set (AID 504459;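 active = percent response above 42, roughly 3 SD of non-fluorescent test compounds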;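 also: agonist-driven loss of surface beta2AR via internalization measured by FAP dye flow cytometry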). Conditions: Am2.2-beta2AR cells, FAP surface receptor flow cytometry; at 10 µM; stronger effect = higher value.
Test [11] has as its target AP-2 complex subunit beta (Homo sapiens) (UniProt P63010). Kind of test: inhibitors of arrestin peptide binding to AP2, pilot screen, biochemical, validation set, GST-AP2 beads, flow cytometry (AID 504541;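 active = inhibition above 54%, about 3 SD of non-fluorescent compounds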;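 also: AP2 carries R879A mutation and is captured from E. coli lysate; bead-bound FITC arrestin peptide fluorescence measuring arrestin peptide binding to AP2; 0% = DMSO wells and 100% = excess unlabeled arrestin peptide control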). As to conditions: FITC arrestin peptide, at 10 µM, stronger effect = higher value, AP2 beta2 appendage fragment, R879A mutant.
Test [12] in a line: yeast V-ATPase proton transport modulators, S. cerevisiae, pHLuorin, HTS validation (AID 504600; in the data active = response above about 15%;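 also: plate controls were DMSO for no effect and reference compound for full effect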). Conditions: S. cerevisiae pHLuorin cytosolic pH, at 10 µM, stronger effect = higher value.
Test [13] relates to anti-desmoglein-3 scFv antibody binding to human DSG3. Kind of test: inhibitors of anti-DSG3 scFv binding to DSG3, pilot screen, biochemical, validation compound set, bead-based, flow cytometry (AID 588368;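 active = binding below the plate cutoff, the plate median minus 3 SD, with a reading above zero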;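 also: signal is the median channel fluorescence of bead-bound GFP antibody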). Conditions: Protein G beads, DSG3-Fc, scFv-GFP binding, at 10 µM, stronger effect = lower value.
Test [14] can be described thus: inhibitors of fungal efflux pumps CDR1, CDR2, MDR1, pilot screen, validation compound set, multiplex, phenotypic (AID 588506;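 active = efflux inhibition above 0.42, the validation set average plus 4 SD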;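 also: Nile Red retained in cells so higher fluorescence means more efflux inhibition; 0 = negative control wells and 1 = enniatin B 25 µM full block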). Conditions: S. cerevisiae pump-expressing triplex, Nile Red efflux flow cytometry; at 10 µM; stronger effect = higher value; the pumps come from Candida albicans.
Test [15] addresses ATP-binding cassette sub-family B member 6 (Homo sapiens) (UniProt Q9NP58). Briefly: ABCB6 transporter inhibitors, pilot screen, K562-ABCB6 cells, flow cytometry, validation set (AID 588550;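 active = inhibition above the screen-wide mean plus 3 SD, about 51%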;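 also: 0% = DMSO wells and 100% = benzethonium chloride 70 µM positive control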). As to conditions: K562-ABCB6 porphyrin accumulation, 1 h, at 10 µM, stronger effect = higher value.
Test [16] can be described thus: promoters of myeloid differentiation in arrested cells, primary screen, cell-based, GFP/MAC1 double positive, flow cytometry, validation set (AID 588685;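 active = differentiation response of at least 50%, scaled between solvent and reference control, from cells with both markers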;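 also: compound exposure lasts four days before antibody staining and flow analysis; 0% = DMSO wells and 100% = 5 µM fulvestrant positive control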). Conditions: ER-HoxA9 marrow cells, stronger effect = higher value, normalized: vehicle 0, fulvestrant 100.

Each structure is given as a SMILES string. Inconclusive results are not listed. Active and inactive are the calls of the source.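 The calls were made as follows, unless noted: active = aptamer binding inhibition above 30%, about 3 SD of noise from non-fluorescent compounds; inactive = inhibition at or below 30%.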

Sequence of ATP-binding cassette sub-family B member 6 (Homo sapiens) (Q9NP58 whole entry, looked up): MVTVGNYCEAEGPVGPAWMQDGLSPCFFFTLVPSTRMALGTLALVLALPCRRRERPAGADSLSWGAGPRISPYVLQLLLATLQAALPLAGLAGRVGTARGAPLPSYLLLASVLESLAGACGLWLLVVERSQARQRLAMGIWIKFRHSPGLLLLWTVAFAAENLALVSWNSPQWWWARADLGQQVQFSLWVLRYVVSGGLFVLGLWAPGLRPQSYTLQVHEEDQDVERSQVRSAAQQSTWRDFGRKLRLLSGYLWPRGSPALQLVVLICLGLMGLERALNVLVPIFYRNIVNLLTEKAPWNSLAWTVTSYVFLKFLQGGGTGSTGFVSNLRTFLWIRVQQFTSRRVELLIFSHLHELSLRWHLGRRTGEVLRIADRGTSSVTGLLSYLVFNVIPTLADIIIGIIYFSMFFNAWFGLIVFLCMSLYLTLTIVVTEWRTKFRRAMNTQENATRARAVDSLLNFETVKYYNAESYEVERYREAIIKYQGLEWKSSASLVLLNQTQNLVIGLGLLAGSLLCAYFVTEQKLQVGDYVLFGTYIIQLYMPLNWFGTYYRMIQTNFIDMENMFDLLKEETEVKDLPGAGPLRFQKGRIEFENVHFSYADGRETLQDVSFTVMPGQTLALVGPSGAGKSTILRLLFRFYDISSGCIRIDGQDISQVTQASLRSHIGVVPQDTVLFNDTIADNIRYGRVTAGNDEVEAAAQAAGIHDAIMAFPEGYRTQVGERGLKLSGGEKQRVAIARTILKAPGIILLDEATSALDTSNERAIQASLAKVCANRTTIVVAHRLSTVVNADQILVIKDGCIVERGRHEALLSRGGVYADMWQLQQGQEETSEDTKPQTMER
Sequence of Beta-adrenergic receptor kinase 1 (Homo sapiens) (P25098 whole entry, looked up): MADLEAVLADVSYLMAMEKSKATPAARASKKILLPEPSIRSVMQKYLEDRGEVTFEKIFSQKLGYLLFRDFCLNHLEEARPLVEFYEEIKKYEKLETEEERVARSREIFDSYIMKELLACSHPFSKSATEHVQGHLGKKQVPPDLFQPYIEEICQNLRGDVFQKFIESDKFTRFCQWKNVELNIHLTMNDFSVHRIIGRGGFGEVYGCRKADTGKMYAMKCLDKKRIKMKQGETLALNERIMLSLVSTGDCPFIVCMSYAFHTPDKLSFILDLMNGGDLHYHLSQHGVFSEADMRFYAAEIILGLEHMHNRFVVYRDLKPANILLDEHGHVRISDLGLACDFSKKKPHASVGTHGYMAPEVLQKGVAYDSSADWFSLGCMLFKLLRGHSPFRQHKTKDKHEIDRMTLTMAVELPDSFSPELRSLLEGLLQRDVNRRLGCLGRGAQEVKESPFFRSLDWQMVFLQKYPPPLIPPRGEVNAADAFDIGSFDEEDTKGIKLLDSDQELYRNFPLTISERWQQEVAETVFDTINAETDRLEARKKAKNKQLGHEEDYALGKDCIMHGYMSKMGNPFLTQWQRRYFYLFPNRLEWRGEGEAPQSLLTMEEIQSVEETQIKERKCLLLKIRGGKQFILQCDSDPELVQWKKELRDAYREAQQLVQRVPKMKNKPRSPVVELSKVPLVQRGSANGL
Sequence of AP-2 complex subunit beta (Homo sapiens) (P63010 whole entry, looked up, the tested form may be a part, one chain of several): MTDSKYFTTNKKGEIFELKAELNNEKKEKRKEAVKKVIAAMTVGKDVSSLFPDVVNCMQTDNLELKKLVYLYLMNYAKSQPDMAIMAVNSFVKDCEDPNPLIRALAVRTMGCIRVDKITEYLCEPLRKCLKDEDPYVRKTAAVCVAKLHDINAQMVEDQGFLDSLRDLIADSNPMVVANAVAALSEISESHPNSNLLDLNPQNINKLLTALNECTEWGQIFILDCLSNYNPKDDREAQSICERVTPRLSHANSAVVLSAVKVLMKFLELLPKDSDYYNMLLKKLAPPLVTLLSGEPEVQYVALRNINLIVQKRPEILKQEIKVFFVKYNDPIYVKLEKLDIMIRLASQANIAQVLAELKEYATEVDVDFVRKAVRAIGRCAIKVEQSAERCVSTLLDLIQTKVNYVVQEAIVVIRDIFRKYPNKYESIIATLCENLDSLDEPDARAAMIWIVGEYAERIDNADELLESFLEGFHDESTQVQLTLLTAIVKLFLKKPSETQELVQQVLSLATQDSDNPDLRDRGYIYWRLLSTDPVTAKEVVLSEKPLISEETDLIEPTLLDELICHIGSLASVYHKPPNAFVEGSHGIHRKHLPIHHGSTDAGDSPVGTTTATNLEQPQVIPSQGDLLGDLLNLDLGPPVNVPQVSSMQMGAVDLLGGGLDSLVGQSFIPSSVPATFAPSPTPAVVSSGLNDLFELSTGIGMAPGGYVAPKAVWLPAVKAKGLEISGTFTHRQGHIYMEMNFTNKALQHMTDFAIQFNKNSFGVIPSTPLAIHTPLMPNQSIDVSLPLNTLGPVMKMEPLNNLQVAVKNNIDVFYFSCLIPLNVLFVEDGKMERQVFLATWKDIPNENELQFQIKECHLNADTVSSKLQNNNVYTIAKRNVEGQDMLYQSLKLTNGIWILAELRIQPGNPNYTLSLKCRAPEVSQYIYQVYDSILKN
Sequence of Integrin beta-1 (Homo sapiens) + Integrin alpha-4 (Homo sapiens) (P05556 whole entry, looked up): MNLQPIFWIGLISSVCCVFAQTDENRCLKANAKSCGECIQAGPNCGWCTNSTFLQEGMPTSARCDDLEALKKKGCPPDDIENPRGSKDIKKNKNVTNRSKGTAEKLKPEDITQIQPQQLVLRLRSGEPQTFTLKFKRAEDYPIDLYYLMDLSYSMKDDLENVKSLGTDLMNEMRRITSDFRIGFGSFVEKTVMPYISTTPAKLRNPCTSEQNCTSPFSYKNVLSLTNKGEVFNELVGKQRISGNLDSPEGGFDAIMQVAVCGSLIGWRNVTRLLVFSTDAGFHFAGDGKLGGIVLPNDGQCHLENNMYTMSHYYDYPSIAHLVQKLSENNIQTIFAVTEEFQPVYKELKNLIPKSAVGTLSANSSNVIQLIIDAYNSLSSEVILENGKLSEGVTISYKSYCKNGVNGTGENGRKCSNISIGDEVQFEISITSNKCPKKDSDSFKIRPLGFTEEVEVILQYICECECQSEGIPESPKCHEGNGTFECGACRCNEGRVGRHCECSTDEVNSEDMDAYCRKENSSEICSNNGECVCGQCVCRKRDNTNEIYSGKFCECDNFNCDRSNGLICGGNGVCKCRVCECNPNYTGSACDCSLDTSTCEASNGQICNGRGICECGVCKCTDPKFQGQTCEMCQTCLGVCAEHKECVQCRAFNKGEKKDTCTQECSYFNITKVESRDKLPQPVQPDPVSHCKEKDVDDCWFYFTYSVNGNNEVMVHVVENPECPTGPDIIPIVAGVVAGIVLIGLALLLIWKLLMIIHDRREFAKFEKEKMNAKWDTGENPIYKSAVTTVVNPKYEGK
Sequence of Integrin beta-1 (Homo sapiens) + Integrin alpha-4 (Homo sapiens) (P13612 whole entry, looked up): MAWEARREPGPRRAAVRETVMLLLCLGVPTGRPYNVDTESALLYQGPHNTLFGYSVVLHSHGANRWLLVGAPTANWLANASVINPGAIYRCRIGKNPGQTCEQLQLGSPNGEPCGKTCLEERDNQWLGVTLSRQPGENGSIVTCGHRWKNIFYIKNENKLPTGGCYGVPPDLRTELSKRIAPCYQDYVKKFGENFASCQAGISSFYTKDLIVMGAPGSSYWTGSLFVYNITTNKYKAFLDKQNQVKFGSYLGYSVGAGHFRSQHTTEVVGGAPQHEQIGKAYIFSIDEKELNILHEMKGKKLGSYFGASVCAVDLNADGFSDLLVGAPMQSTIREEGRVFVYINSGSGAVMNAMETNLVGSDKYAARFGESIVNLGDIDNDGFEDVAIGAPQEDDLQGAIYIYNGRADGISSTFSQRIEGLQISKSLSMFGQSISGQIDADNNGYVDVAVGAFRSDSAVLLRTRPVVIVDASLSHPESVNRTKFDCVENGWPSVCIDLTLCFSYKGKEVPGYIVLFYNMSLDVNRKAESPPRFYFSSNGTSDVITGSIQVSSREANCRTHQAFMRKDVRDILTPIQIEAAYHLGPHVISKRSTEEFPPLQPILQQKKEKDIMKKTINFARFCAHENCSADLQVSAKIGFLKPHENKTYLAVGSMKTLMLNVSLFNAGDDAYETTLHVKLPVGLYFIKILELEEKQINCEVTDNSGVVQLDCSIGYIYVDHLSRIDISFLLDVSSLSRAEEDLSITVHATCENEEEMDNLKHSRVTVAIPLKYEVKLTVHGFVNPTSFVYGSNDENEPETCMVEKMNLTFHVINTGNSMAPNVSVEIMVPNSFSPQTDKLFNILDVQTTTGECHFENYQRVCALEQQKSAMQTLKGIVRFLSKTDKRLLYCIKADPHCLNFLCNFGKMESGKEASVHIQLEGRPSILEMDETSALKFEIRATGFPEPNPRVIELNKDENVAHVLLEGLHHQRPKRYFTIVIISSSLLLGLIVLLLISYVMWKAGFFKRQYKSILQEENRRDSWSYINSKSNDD
Sequence of Beta-2 adrenergic receptor (Homo sapiens) (P07550 whole entry, looked up): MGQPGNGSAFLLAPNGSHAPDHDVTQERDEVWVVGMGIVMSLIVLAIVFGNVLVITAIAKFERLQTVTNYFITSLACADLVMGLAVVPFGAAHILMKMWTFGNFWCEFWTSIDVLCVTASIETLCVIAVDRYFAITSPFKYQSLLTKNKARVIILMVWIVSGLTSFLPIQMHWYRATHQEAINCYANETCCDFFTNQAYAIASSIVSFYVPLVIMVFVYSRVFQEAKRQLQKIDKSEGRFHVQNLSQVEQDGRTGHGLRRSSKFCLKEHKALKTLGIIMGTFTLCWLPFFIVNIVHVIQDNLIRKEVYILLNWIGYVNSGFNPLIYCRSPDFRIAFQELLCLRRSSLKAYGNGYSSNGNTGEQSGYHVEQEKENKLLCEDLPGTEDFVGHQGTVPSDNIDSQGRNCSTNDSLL

`COC(=O)c1[nH]c(=O)c2ccccc2c1O`: the percent of DMSO control GFP in [1] was 101% (inactive). Further, the GFP response vs DMSO in test [2] was 95.2% (inactive); in test [4] it was 110% (inactive). Also, the percent response of DMSO control in test [3] was 101% (inactive). Besides, the GFP response, % of DMSO in [5] was 100% (inactive). Moreover, the double positive events in [6] was 62.3%. Also, the vesicle binding response in test [6] is 159% (inactive). For the same compound, the inhibition is 0.94% (inactive) in [7], -7.21% (inactive) in test [11] and 109% (active) in test [15]. Further, the superoxide response (% of plate) in test [8] is 104% (inactive). For the same compound, the aptamer binding inhibition in test [9] is 1% (inactive). Also, the response in [10] is -13.2% (inactive); in test [12], 2.12% (inactive). In [13], the binding (% of control) is 101% (inactive). Further, the efflux inhibition (fraction of control) in [14] is 0.01 (inactive). In addition, the differentiation response in test [16] is 18.4% (inactive).

Take `CC[N+]1(C)CC2CCC(C)(C1)C2(C)C` (stereo not given): in test [1], the percent of DMSO control GFP was 106% (inactive). Further, the GFP response vs DMSO was 104% (inactive) in test [2] and 96.5% (inactive) in [4]. For the same compound, the percent response of DMSO control in test [3] was 101% (inactive). In test [5], the GFP response, % of DMSO was 97.4% (inactive). In test [6], the double positive events amounted to 59.7%. In addition, the vesicle binding response in test [6] was 193% (inactive). For the same compound, the results for the inhibition in test [7], in test [11] and in test [15] were 11.9% (inactive), 11.5% (inactive) and 7% (inactive), respectively. The superoxide response (% of plate) in [8] was 103% (inactive). The aptamer binding inhibition in [9] was 5% (inactive). Further, the results for the response in test [10] and in test [12] were 5% (inactive) and -4.32% (inactive), respectively. The binding (% of control) in test [13] is 98% (inactive). The efflux inhibition (fraction of control) in [14] was -0.06 (inactive). Besides, the differentiation response in [16] was -21.6% (inactive).

Take `CCOC(=O)C1CCCN(Cc2nc(Cc3cccc(F)c3)no2)C1` (stereo not given): the percent of DMSO control GFP in [1] was 99.1% (inactive). For the same compound, the GFP response vs DMSO in test [2] was 92.6% (inactive); in [4], 94.8% (inactive). The percent response of DMSO control in [3] is 92.4% (inactive). In [5], the GFP response, % of DMSO was 87.2% (inactive). In addition, the double positive events in test [6] is 58.5%. Besides, the vesicle binding response in test [6] is 172% (inactive). For the same compound, the inhibition in [7] is 5.61% (inactive); in test [11], 3.77% (inactive); in test [15], 10% (inactive). The superoxide response (% of plate) in test [8] is 90.5% (inactive). Also, the aptamer binding inhibition in [9] is -1% (inactive). The response in test [10] was 20.7% (inactive); in [12], -3.88% (inactive). In addition, in test [13], the binding (% of control) was 106% (inactive). Moreover, the efflux inhibition (fraction of control) in test [14] was 0.1 (inactive). Moreover, the differentiation response in test [16] was 8.59% (inactive).

As to `CCCCOC(=O)c1ccc(N)cc1`, the percent of DMSO control GFP in test [1] was 101% (inactive). The GFP response vs DMSO in [2] was 104% (inactive); in test [4], 93.7% (inactive). Besides, in test [3], the percent response of DMSO control was 110% (inactive). In test [5], the GFP response, % of DMSO is 105% (inactive). For the same compound, in test [6], the double positive events was 59.9%. Further, in test [6], the vesicle binding response is 183% (inactive). Further, the inhibition in test [7] is -15.8% (inactive); in test [11], 53.1% (inactive); in test [15], -2% (inactive). The superoxide response (% of plate) in test [8] was 91.1% (inactive). Further, the aptamer binding inhibition in [9] was -3% (inactive). Besides, the response is -7.71% (inactive) in test [10] and -4.52% (inactive) in test [12]. Besides, the binding (% of control) in test [13] is 99.4% (inactive). Further, the efflux inhibition (fraction of control) in [14] is -0.03 (inactive). In test [16], the differentiation response was -7.5% (inactive).

As to `CCNC(=O)C(Cc1ccccc1)NC(=O)OCc1ccccc1` (stereo not given), the percent of DMSO control GFP in test [1] was 101% (inactive). For the same compound, the GFP response vs DMSO was 103% (inactive) in test [2] and 117% (inactive) in test [4]. Moreover, the percent response of DMSO control in test [3] is 99.6% (inactive). Further, the GFP response, % of DMSO in test [5] was 106% (inactive). In [6], the double positive events is 62.5%. The vesicle binding response in test [6] is 367% (inactive). The inhibition in [7] was 19.3% (inactive); in test [11], 1.34% (inactive); in test [15] it was 6% (inactive). Also, in test [8], the superoxide response (% of plate) is 112% (inactive). Moreover, the aptamer binding inhibition in test [9] is 2% (inactive). Moreover, the response in [10] is -19.9% (inactive); in test [12], 0.55% (inactive). Moreover, in test [13], the binding (% of control) is 108% (inactive). The efflux inhibition (fraction of control) in test [14] was 0 (inactive). For the same compound, in test [16], the differentiation response is -12.9% (inactive).

One may read the inhibition as the change of the read-out against control, counted positive when it falls.
